The values below come from the supplement of paper PMC8728848.

Assay in all cases: glycan array binding signal (z-score within array); higher = stronger binding
What all share (settings): glycan notation: IUPAC condensed, linker removed

Assay [1] has as its target GlcA3S(b1-3)Gal(b1-4)GlcNAc(b1-2)Man. A digest of the protocol:
(§1)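 Arrays were curated from the Consortium for Functional Glycomics database, 3228 in total, and kept only where the protein sequence was available. Binding is expressed as a within-array Z-score. This score was averaged across arrays of the same protein sequence at different concentrations or buffers and across linkers, and negative values can be read as non-binding.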

In assay [2] the target is GlcNAc(b1-3)Gal(b1-4)GlcNAc(b1-6)[Gal(b1-3)]GalNAc. The method in brief: as §1
Another assay concerns the target Man(a1-2)Man(a1-3)Man. The method in brief: as §1
Assay [3] deals with Man(a1-3)[Man(a1-6)]Man(b1-4)GlcNAc(b1-4)[Fuc(a1-6)]GlcNAc. The method in brief:
as §1

For the next assay, the target named is Man(b1-4)GlcNAc. The method in brief: as §1
For assay [4], the target named is Neu5Ac(a2-3)Gal(b1-3)GlcNAc(b1-2)Man(a1-3)[Neu5Ac(a2-3)Gal(b1-3)GlcNAc(b1-2)Man(a1-6)]Man(b1-4)GlcNAc(b1-4)GlcNAc. The method in brief:
as §1

Assay [5] deals with Neu5Ac(a2-3)Gal(b1-3)GlcNAc(b1-6)GalNAc. The method in brief: as §1
The target in assay [6] is Neu5Ac(a2-3)Gal(b1-4)GlcNAc(b1-3)Gal. The method in brief: as §1
The target of assay [7] is Neu5Ac(a2-3)Gal(b1-4)GlcNAc(b1-3)Gal(b1-4)GlcNAc(b1-2)Man(a1-3)[Neu5Ac(a2-3)Gal(b1-4)GlcNAc(b1-3)Gal(b1-4)GlcNAc(b1-2)Man(a1-6)]Man(b1-4)GlcNAc(b1-4)GlcNAc. A digest of the protocol:
as §1

Assay [8] addresses Neu5Ac(a2-3)Gal(b1-4)GlcNAc(b1-6)[Gal(b1-3)]GalNAc. A digest of the protocol: as §1
The target in assay [9] is Neu5Ac(a2-3)Gal(b1-4)[Fuc(a1-3)]GlcNAc(b1-2)Man. The method in brief:
as §1

In assay [10] the target is Neu5Ac(a2-3)Gal(b1-4)[Fuc(a1-3)]GlcNAc(b1-3)Gal(b1-4)GlcNAc. A digest of the protocol: as §1
The target in assay [11] is Neu5Ac(a2-3)[Neu5Ac(a2-6)]GalNAc. The method in brief:
as §1

Assay [12] concerns the target Neu5Ac(a2-6)Gal(b1-4)GlcNAc(b1-2)Man(a1-3)[GlcNAc(b1-4)][Neu5Ac(a2-6)Gal(b1-4)GlcNAc(b1-2)Man(a1-6)]Man(b1-4)GlcNAc(b1-4)GlcNAc. The method in brief: as §1
Assay [13] deals with Neu5Ac(a2-6)Gal(b1-4)GlcNAc(b1-2)Man(a1-6)[Gal(b1-4)GlcNAc(b1-2)Man(a1-3)]Man(b1-4)GlcNAc(b1-4)GlcNAc. A digest of the protocol: as §1
The target in assay [14] is Neu5Ac(a2-6)Gal(b1-4)GlcNAc(b1-3)Gal(b1-4)GlcNAc(b1-3)Gal(b1-4)GlcNAc. The method in brief:
as §1

In assay [15] the target is Neu5Ac(a2-6)Gal(b1-4)GlcNAc(b1-3)Gal(b1-4)[Fuc(a1-3)]GlcNAc(b1-3)Gal(b1-4)[Fuc(a1-3)]GlcNAc. A digest of the protocol:
as §1

The target in assay [16] is Neu5Ac(a2-6)Gal(b1-4)GlcNAc6S. A digest of the protocol:
as §1

The target in assay [17] is Neu5Ac(b2-6)Gal(b1-4)GlcNAc. The method in brief: as §1
Assay [18] addresses Neu5Gc(a2-8)Neu5Gc(a2-6)Gal(b1-4)GlcNAc. The method in brief:
as §1

Many of the other results were omitted from the sample, so the strongest signals are more common in it than they were.

B1: Epa1 (Candida glabrata) (protein)
chain: MGSSHHHHHHSSGLVPRGSHMTSSNDISLASKDPTTFPLGCSPDITTPKKGLSMELYSYDFRKKGSYPCWDAAYLDPNYPRTGYKSHRLLAKVDGVTGNINFYYHATKGCTPQLGHLPASYNYPKPLTMTNFTMLLYGYFRPKVTGFHTFTISADDLLFVNFGAGNAFDCCRRDSSADHFGNYQAYAIWGSKTAKDELTVHLDAGVYYPIRLFYNNREYDGALSFTFKTESNENTVSDFSEYFFSLDDTEEGCPGLISYD
Turning to B1, the “glycan array binding signal (z-score)” value in [1] is -0.3; in assay [2], 1.03; with Man(a1-2)Man(a1-3)Man it was -0.318; in assay [3], -0.271; with Man(b1-4)GlcNAc, -0.281; in assay [4] it was -0.325. In addition, the “glycan array binding signal (z-score)” value in assay [5] is -0.293; in assay [6], -0.288; in [7] it was -0.257; in assay [8], 1.45; in assay [9] it was -0.346; in assay [10], -0.214. The “glycan array binding signal (z-score)” value in assay [11] is -0.328; in assay [12] it was -0.32; in [13], -0.14; in assay [14], -0.267; in assay [15], -0.272; in assay [16], -0.335. The results for the “glycan array binding signal (z-score)” value in assay [17] and in [18] were -0.248 and -0.309, respectively.
